# From PubChem BioAssay AID2472 (National Center for Advancing Translational Sciences (NCATS), 2010)
# Where “and” joins values, the source holds several entries; their conditions need not be identical. Equal values may be shown once. Screen size: about 290,000 compounds; about 2,000 (0.69%) were called active. The full list was thinned out, with actives kept by preference. Values without a mark were called inactive. No stated cut-off is given here; in the data, active means activity change below about -30%; inactive means the rest, inconclusive results apart.
# Assay: qHTS Assay for Inhibitors of Fructose-1,6-bisphosphate Aldolase from Giardia Lamblia: Coupling assay counterscreen
# Conditions: coupling enzyme system counterscreen, AmpLite Red fluorescence; at 58.2 µM (top of the series)
# Source text: MLPCN Grant: MH085699-01 Assay Provider: Osnat Herzberg, University of Maryland NCGC Assay Overview: The objective of this project is to obtain compounds that inhibit Giardia lamblia growth. G. lamblia is a human pathogen which afflicts impoverished nations; it is the most common cause of outbreaks of diarrhea in the United States. During the course of our study of potential drug targets in Giardia, we have identified the Class II (Zn2+ functions in electrophilic catalysis) fructose-1,6-bisphosphate aldolase (FBPA) as an excellent candidate for drug targeting. FBPA is a key glycolytic pathway enzyme, essential for G. lamblia survival. The human FBPA belongs to the Class I aldolases, which have a different substrate binding site structure and a radically different catalytic mechanism (employing a lysine-Schiff base intermediate). Therefore, affinity-based or mechanism-based inhibitors of the Giardia FBPA are expected not to interfere with the catalytic function of the human FBPA. A glyceraldehyde-3-phosphate dehydrogenase/triose phosphate isomerase/NAD/arsenate coupled assay was adapted to the 1536-well HTP format for use in the primary screen. This was done by coupling it to a diaphorase/resazurin/resorufin reaction that can be monitored by fluorescence (excitation, 544 nm; emission, 590 nm). Compounds identified in this screen will be further evaluated by coupling the […]/triose phosphate isomerase/NADH assay to a phenazine methosulfate/tetranitroblue tetrazolium color reaction. False positives due to the dehydrogenases and diaphorase inhibition will be eliminated, and selectivity assay will triage inhibitors of mammalian triose phosphate isomerase and the Class I FBPA. G. lamblia FBPA inhibitors identified by the in vitro analyses will be examined for growth inhibition of Giardia trophozoites, and for cytotoxicity in human cells. This assay specifically addresses whether activity observed in the primary screen (AID 2451) is related to inhibition of the coupling assay used, as opposed to inhibition of aldolase. Actives in this assay are considered inconclusive for activity against aldolase.
# NCGC Assay Protocol: Step,Parameter,Value,Description 1,Coupling enzyme reagent,2 uL,glyceraldehyde-3-phosphate 2,Compound,23 nL,3.68 nM-57.5 uM final concentration 3,Time,10 min,RT Incubation 4,Substrate/detection Reagent,2 uL,Substrate + enzyme coupling system + AmpLite Red kit 5,Time,20 min,RT Incubation 6,Detector,525 nm/598 nm (Fluorescence),ViewLux Fluorescence Read (Read 1) Notes: 1,Medium-binding black solid-bottom Kalypsys plates. FRD or Kalypsys dispenser. 2,Compound Library (10 mM ,1:5 dilution). Pin-transferred for a [final] range of 3.68 nM-57.5 uM. 3,RT incubation 4,FRD or Kalypsys dispenser, 2 uL of reaction mixture. Bottle kept at 4C and covered in foil to protect from light. 5,RT incubation 6,ViewLux Protocol 1194; Excitation filter wheel A (525/20 Pol; BODIPY TMR FP), Emission filter wheel B (598/25 S; BODIPY TMR FP S). Keywords: Fructose-bisphosphate aldolase, FBPA , Giardia lamblia , Giardia, HTS, Inhibitors
# On the % scale 0 is the no-effect control and ±100 the full control effect.
row,Compound,"activity change, negative = inhibition"
1,CCCCN1C(=O)/C(=C(/C#N)C(N)=O)c2ccccc21,-19.4%
2,O=C1C[C@@H](c2ccc3ccccc3c2)N1S(=O)(=O)c1ccccc1[N+](=O)[O-],11.1%
3,CNC(=S)NNC(=O)c1oc2nc(-c3ccccc3)cc(-c3ccco3)c2c1N,-33.1% (active)
4,CC(=O)n1c(C=Nc2ccccc2)c(O)c2ccccc21,0.601%
5,COc1ccc(C2Nc3ccccc3C(=O)N2Cc2ccccc2)cc1Cn1nnc2ccccc21 (centres undefined),-34.4% (active)
6,CCn1nccc1C(=O)Nc1ccc(Cl)c(Cl)c1,0.939%
7,O=C(O)c1cc(S(=O)(=O)NC2CCCc3ccccc32)ccc1O (centres undefined),20.1%
8,COc1cccc(-c2coc3cc4oc(=O)c(CC(=O)O)c(C)c4cc23)c1,12.3%
9,O=c1o[nH]c(-c2ccccc2)c1N=Nc1c(F)cccc1Cl,5.04%
10,Cc1ccc(CNC(=O)Cn2cnc(S(=O)(=O)N3CCCCC3)c2)o1,0.0578%
11,COCCNC(=O)c1ccc(Cn2c(SCC(=O)NCC3CCCO3)nc3ccc(Br)cc3c2=O)cc1 (centres undefined),0.29%
12,Cc1ccc(C(=O)N(CC(=O)NC2CCCC2)c2ccc(F)cc2)s1,-3.12%
13,CN(CCc1ccccn1)C(=O)c1ccc(OC2CCN(CCc3ccccc3)CC2)cc1,6.37%
14,COc1cccc(CNC(=O)CCC2CCCN(Cc3ccc(OC(F)F)cc3)C2)c1 (centres undefined),5.02%
15,COc1ccc2cc(S(=O)(=O)Nc3ccccn3)ccc2c1,0.329%
16,COc1ccc(-c2c3c(=O)n(C)c(=O)n(C)c3cn2-c2cccc(OC)c2)cc1,3.67%
17,CC(C)N1CCc2c(sc(NC(=O)Cc3ccccc3)c2C#N)C1,-3%
18,CCOc1ccccc1/C=N/NC(=O)CNC(=O)COc1ccccc1,-43.5% (active)
19,O=C(O)CCC(=O)NCc1ccc2[nH]c3c(c2c1)CCCC3,-41.3% (active)
20,Cc1cc(C)cc(NC(=O)N2CCCCCCC2)c1,1.15%
21,Cc1ccc(S(=O)(=O)c2c(N)n(C)c3nc4ccccc4nc23)cc1,-4.65%
22,COc1ccc2c(c1)N(C)/C(=C1/SC(=S)N(NC(C)=O)C1=O)S2,-2.99%

row,Compound,"activity change, negative = inhibition"
1,CC(C)(c1ccccc1)c1ccc(OCCN2CCCC2)cc1,1.45%
2,Cc1ccccc1NC(=O)N1CCCC1C(=O)NCc1ccccc1 (centres undefined),2.24%
3,Cc1cccc(NC(=S)NCc2ccc3[nH]c4c(c3c2)CCCC4)c1,-0.782%
4,Cc1ccc(-c2ccc(/C=N/NC(=O)CN3CCOCC3)o2)cc1[N+](=O)[O-],-44% (active)
5,O=C(O)CCC(=O)NCc1ccc(C(=O)O)cc1,3.84%
6,COC(=O)CCCC1=CC2=CC(=O)C(C)(OC(=O)c3cccs3)C(=O)C2=CN1CC1CC1 (centres undefined),-36.8% (active) and -32.4% (active)
7,Cc1ccccc1-n1nc(C)c2c1N=C1C(Cl)=CC(Cl)=CN1C2c1ccc(C(=O)O)cc1 (centres undefined),-39.1% (active)
8,Cc1cc(C(=O)N/N=C/c2ccccn2)c2ccccc2n1,0.262%
9,COc1ccc(NC(=O)C2CCC(CNC(=O)[C@@H]3Cc4ccccc4CN3)CC2)cc1 (some centres undefined),0.0857%
10,COC(=O)CC1c2ccccc2C(Cc2ccc(OC)cc2)=C(C)N1C(=O)OC (centres undefined),-0.16%
11,O=C(Nc1cccc2ncccc12)C(Cl)(Cl)Cl,0.503%
12,Cc1cc(C)c(/C=C2\C(=O)Nc3ccccc32)[nH]1,-3.49%
13,COCCNC(=O)Nc1ccc2nc(-c3ccco3)c(-c3ccco3)nc2c1,-35% (active)
14,COc1cc(OC)c2c(c1C(CCN1CCCCC1)c1ccc(N(C)C)cc1)OC(=O)CC2c1ccc(N(C)C)cc1 (centres undefined),0.0898%
15,CCCN1CCN(CCCNC(=O)CN2C(=O)COc3ccccc32)CC1,-1.3%
16,O=C(Nc1nnc(-c2ccccc2F)s1)c1ccccc1F,-1.59%
17,CC1(OC(=O)CCc2ccccc2)C(=O)C=C2C=C(c3ccc(C#N)cc3)N(CCc3ccccn3)C=C2C1=O (centres undefined),-28.3% and -0.189%
18,CC[N+](C)(CC)CCC[n+]1c(-c2ccccc2)c2cc(N)ccc2c2ccc(N)cc21,-38.7% (active)
19,COc1cc(N=Cc2c(O)[nH]c3ccccc23)cc(OC)c1OC,-1.7%
20,CCOC(=O)C1(CCOc2ccccc2)CCN(Cc2cc(OC)c(O)cc2Cl)CC1,-3.97%
21,CC(=O)NC1CCN(CC(=O)Nc2nccs2)CC1,-1.15%
22,CC(=O)c1c(-c2ccccc2)c2ccccc2[nH]c1=O,7.44%
